Reference: PubChem BioAssay (NCI)
The panel holds about 79,000 compounds, 15% with a hit somewhere; the sample as a whole holds those more often. Active and inactive are the calls of the source. Cut-off read from the data, not from the text of the source: active = growth inhibition above about 70%; inactive = the rest.

Tests used:
[1] = NCI Yeast Anticancer Drug Screen. Data for the rad52 strain (AID 147);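 note: 0% = growth of vehicle-treated control cultures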; settings: S. cerevisiae rad52 mutant growth inhibition, active compounds read high
In short: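 DNA repair-defective yeast; compound exposure; growth scored against vehicle controls.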

[2] = NCI Yeast Anticancer Drug Screen. Data for the wt1 strain (AID 149);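 note: 0% = growth of vehicle-treated wt1 cultures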; settings: S. cerevisiae wt1 strain (SPY 50644) growth inhibition, active compounds read high
In short: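 wt1 yeast, compound-treated; % growth inhibition vs vehicle control.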

[3] = NCI Yeast Anticancer Drug Screen. Data for the rad50EPP+ strain (AID 151);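 note: 0% = growth of vehicle-treated control cultures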; settings: S. cerevisiae rad50 mutant strain, active compounds read high
In short: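 rad50EPP+ yeast treated with test compounds. Readout: growth vs vehicle control.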

[4] = NCI Yeast Anticancer Drug Screen. Data for the mgt1 strain (AID 153); settings: S. cerevisiae mgt1 mutant growth inhibition, active compounds read high
In short: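 Growth inhibition relative to vehicle controls was scored for the mgt1 yeast strain after compound exposure.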

[5] = NCI Yeast Anticancer Drug Screen. Data for the rad50 strain (AID 155);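 note: 0% = growth of vehicle-only cultures of the same strain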; settings: S. cerevisiae rad50 strain growth inhibition, active compounds read high
In short: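 Genetically altered yeast (DNA repair pathway); compound treatment; growth inhibition vs vehicle ctrl.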

[6] = NCI Yeast Anticancer Drug Screen. Data for the mec2-1 strain (AID 157); settings: S. cerevisiae mec2-1 strain, active compounds read high
In short: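 Growth inhibition is read against vehicle-treated controls after compound exposure of the mec2-1 yeast strain, which is defective in DNA damage repair or cell cycle control.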

[7] = NCI Yeast Anticancer Drug Screen. Data for the rad14 strain (AID 159);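 note: 0% = growth of vehicle-treated control cultures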; settings: S. cerevisiae rad14 strain growth inhibition, active compounds read high
In short: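 Test compounds were applied to a repair-deficient yeast strain. Its growth was then compared with that of cultures given vehicle alone, and inhibition was expressed relative to those controls.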

[8] = NCI Yeast Anticancer Drug Screen. Data for the sgs1 mgt1 strain (AID 161);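 note: 0% = growth of cultures given vehicle only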; settings: S. cerevisiae sgs1 mgt1 strain, active compounds read high
In short: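 Compounds are added to genetically altered yeast, and growth is compared with cultures given vehicle alone to give percent inhibition.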

[9] = NCI Yeast Anticancer Drug Screen. Data for the CLN2oe strain (AID 163);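 note: 0% = growth of vehicle-only control cultures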; settings: S. cerevisiae CLN2oe strain, active compounds read high
In short: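 Compound-treated yeast; growth vs vehicle ctrl = % inhibition. Genetically altered strain (cell-cycle control).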

[10] = NCI Yeast Anticancer Drug Screen. Data for the bub3 strain (AID 167); settings: S. cerevisiae bub3 mutant strain, active compounds read high
In short: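 Yeast carrying a defined mutation is treated with each compound, and growth is compared with that of vehicle-exposed cells to give inhibition.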

[11] = NCI Yeast Anticancer Drug Screen. Data for the wt2 strain (AID 169);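 note: 0% = growth of vehicle-treated yeast cultures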; settings: S. cerevisiae wt2 strain growth inhibition, active compounds read high
In short: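 Compound exposure of yeast; growth compared with vehicle controls; inhibition reported.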

[12] = NCI Yeast Anticancer Drug Screen. Data for the sgs1 strain (AID 173);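 note: 0% = growth of vehicle-only control cultures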; settings: S. cerevisiae sgs1 mutant, active compounds read high
In short: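 Compounds applied to genetically altered yeast; growth compared with vehicle-treated cultures to give % inhibition.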

[13] = NCI Yeast Anticancer Drug Screen. Data for the mlh1 rad18 strain (AID 175); settings: S. cerevisiae mlh1 rad18 strain growth inhibition, active compounds read high
In short: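 Cells of a genetically altered yeast strain, deficient in DNA damage repair, were treated with compound. Their growth was then compared with that of vehicle-treated cultures to give inhibition.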

[14] = NCI Yeast Anticancer Drug Screen. Data for the rad18 strain (AID 177); settings: S. cerevisiae rad18 mutant growth inhibition, active compounds read high
In short: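 Compounds are applied to a repair-deficient yeast strain, and growth is compared with that of vehicle-treated cultures to give percent inhibition.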

[15] = NCI Yeast Anticancer Drug Screen. Data for the cln2 rad14 strain (AID 165);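 note: 0% = growth equal to vehicle treated cultures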; settings: S. cerevisiae cln2 rad14 strain, active compounds read high
In short: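 Growth inhibition, relative to vehicle-treated controls, is the read-out. The test organism is a yeast strain with defined genetic alterations, cln2 rad14.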

[16] = NCI Yeast Anticancer Drug Screen. Data for the mlh1 strain (AID 171);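 note: 0% = growth of vehicle-treated control cultures of the same strain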; settings: S. cerevisiae mlh1 strain growth inhibition, active compounds read high
In short: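 Compounds are applied to a genetically altered yeast strain, and its growth is compared with that of vehicle-treated cultures to give percent inhibition.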

[17] = at 5.0 µM (retest, dose inferred, filed as 0.5)
[18] = at 50.0 µM (retest, dose inferred, filed as 5.0)

Measured: growth inhibition

C/C=C/SC(=Nc1ccccc1)Nc1ccccc1
inactive: [1]; at 1.2 µM -3% | [1]; at 3.7 µM -5% | [1]; at 11.0 µM -6% | [1]; at 33.0 µM -6% | [2]; at 1.2 µM -3% | [2]; at 3.7 µM 0% | [2]; at 11.0 µM -7% | [2]; at 33.0 µM -15% | [3]; at 1.2 µM 3% | [3]; at 3.7 µM 3% | [3]; at 11.0 µM 11% | [3]; at 33.0 µM 23% | [3]; at 100.0 µM 39% | [4]; at 1.2 µM -6% | [4]; at 3.7 µM -8% | [4]; at 11.0 µM -9% | [4]; at 33.0 µM -13% | [5]; at 1.2 µM -5% | [5]; at 3.7 µM -7% | [5]; [17] -10% | [5]; at 11.0 µM -7% | [5]; at 33.0 µM -8% | [6]; at 1.2 µM -6% | [6]; at 3.7 µM -5% | [6]; [17] -9% | [6]; at 11.0 µM -9% | [6]; at 33.0 µM -8% | [6]; [18] 67% | [6]; at 50.0 µM 49.2% | [7]; at 1.2 µM -4% | [7]; at 3.7 µM -4% | [7]; at 11.0 µM -5% | [7]; at 33.0 µM -4% | [8]; [17] -5% | [9]; at 1.2 µM -9% | [9]; at 3.7 µM -18% | [9]; at 11.0 µM -15% | [9]; at 33.0 µM -24% | [10]; at 1.2 µM 10% | [10]; at 3.7 µM 8% | [10]; [17] 10% | [10]; at 11.0 µM 7% | [10]; at 33.0 µM -12% | [10]; [18] 36% | [11]; at 1.2 µM -3% | [11]; at 3.7 µM -3% | [11]; at 11.0 µM -7% | [11]; at 33.0 µM -9% | [12]; at 1.2 µM -4% | [12]; at 3.7 µM -5% | [12]; at 11.0 µM -7% | [12]; at 33.0 µM -3% | [13]; [17] -10% | [13]; at 50.0 µM 66.3% | [14]; at 1.2 µM -2% | [14]; at 3.7 µM -5% | [14]; at 11.0 µM -8% | [14]; at 33.0 µM -9%
active: [1]; at 100.0 µM 99% | [2]; at 100.0 µM 97% | [4]; at 100.0 µM 98% | [5]; [18] 78% | [5]; at 50.0 µM 88% | [5]; at 100.0 µM 98% | [6]; at 100.0 µM 98% | [7]; at 100.0 µM 99% | [8]; [18] 71% | [8]; at 50.0 µM 90.8% | [9]; at 100.0 µM 97% | [10]; at 50.0 µM 92.5% | [10]; at 100.0 µM 98% | [11]; at 100.0 µM 98% | [12]; at 100.0 µM 98% | [13]; [18] 70% | [14]; at 100.0 µM 98%

CCOC(=O)c1[nH]n(-c2ccccc2)c(=O)c1C=NC(=S)C(N)=S
inactive: [1]; at 1.2 µM 24% | [1]; at 3.7 µM 21% | [1]; at 11.0 µM 30% | [2]; at 1.2 µM 19% | [2]; at 3.7 µM 8% | [2]; at 11.0 µM 25% | [2]; at 33.0 µM 29% | [3]; at 1.2 µM -3% | [3]; at 3.7 µM -23% | [3]; at 11.0 µM 5% | [3]; at 33.0 µM 30% | [3]; at 100.0 µM 69% | [4]; at 1.2 µM -6% | [4]; at 3.7 µM -10% | [4]; at 11.0 µM -16% | [4]; at 33.0 µM 34% | [5]; at 1.2 µM 8% | [5]; at 3.7 µM 29% | [5]; [17] -36% | [5]; at 11.0 µM 31% | [5]; [18] 19% | [6]; at 1.2 µM 5% | [6]; at 3.7 µM 5% | [6]; [17] -22% | [6]; at 11.0 µM -12% | [7]; at 1.2 µM -15% | [7]; at 3.7 µM -15% | [7]; at 11.0 µM -11% | [8]; [17] -4% | [8]; [18] 13% | [15]; [17] -4% | [15]; [18] 12% | [10]; at 1.2 µM -8% | [10]; at 3.7 µM -4% | [10]; [17] -27% | [10]; at 11.0 µM -8% | [10]; at 33.0 µM 8% | [10]; at 50.0 µM 60.2% | [11]; at 1.2 µM -2% | [11]; at 3.7 µM 0% | [11]; at 11.0 µM 7% | [11]; at 33.0 µM 46% | [16]; at 1.2 µM 22% | [16]; at 3.7 µM 16% | [16]; at 11.0 µM 43% | [12]; at 1.2 µM 21% | [12]; at 3.7 µM 27% | [12]; at 11.0 µM 41% | [13]; [17] -3% | [14]; at 1.2 µM 0% | [14]; at 3.7 µM -4% | [14]; at 11.0 µM 2% | [14]; at 33.0 µM 67%
active: [1]; at 33.0 µM 71% | [1]; at 100.0 µM 97% | [2]; at 100.0 µM 98% | [4]; at 100.0 µM 97% | [5]; at 33.0 µM 90% | [5]; at 50.0 µM 87.5% | [5]; at 100.0 µM 97% | [6]; at 33.0 µM 96% | [6]; [18] 88% | [6]; at 50.0 µM 90.7% | [6]; at 100.0 µM 97% | [7]; at 33.0 µM 95% | [7]; at 100.0 µM 97% | [8]; at 50.0 µM 91% | [15]; at 50.0 µM 90.4% | [10]; [18] 92% | [10]; at 100.0 µM 97% | [11]; at 100.0 µM 98% | [16]; at 33.0 µM 96% | [16]; at 100.0 µM 97% | [12]; at 33.0 µM 96% | [12]; at 100.0 µM 97% | [13]; [18] 92% | [13]; at 50.0 µM 86.3% | [14]; at 100.0 µM 97%
